# High-throughput results deposited in PubChem by National Center for Advancing Translational Sciences (NCATS).
# VP16 counter: Gal4-VP16 reporter inhibition counter-screen | Drosophila S2 Gal4-VP16 UAS-luciferase, luminescence, 20 h | Potency, µM (series often up to 53.6 µM), most hits filed as inhibitors | 3.5% of 310,000 active;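 also: Gal4-VP16 expression switched on by copper sulfate through the metallothionein promoter; nearly all actives have a fitted effect of over 50% in size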
# RORg inh: inhibitors of mouse ROR gamma transcriptional activity | P51450 | Drosophila S2 Gal4-RORgamma UAS-luciferase reporter, 20 h | Potency, µM (highest dose often 53.6 µM), usual class: inhibitors | 5.4% of 310,000 active; also: nearly all actives have a fitted effect of over 60% in size
# Target sequence (P51450 whole entry, looked up, the tested form may be a part): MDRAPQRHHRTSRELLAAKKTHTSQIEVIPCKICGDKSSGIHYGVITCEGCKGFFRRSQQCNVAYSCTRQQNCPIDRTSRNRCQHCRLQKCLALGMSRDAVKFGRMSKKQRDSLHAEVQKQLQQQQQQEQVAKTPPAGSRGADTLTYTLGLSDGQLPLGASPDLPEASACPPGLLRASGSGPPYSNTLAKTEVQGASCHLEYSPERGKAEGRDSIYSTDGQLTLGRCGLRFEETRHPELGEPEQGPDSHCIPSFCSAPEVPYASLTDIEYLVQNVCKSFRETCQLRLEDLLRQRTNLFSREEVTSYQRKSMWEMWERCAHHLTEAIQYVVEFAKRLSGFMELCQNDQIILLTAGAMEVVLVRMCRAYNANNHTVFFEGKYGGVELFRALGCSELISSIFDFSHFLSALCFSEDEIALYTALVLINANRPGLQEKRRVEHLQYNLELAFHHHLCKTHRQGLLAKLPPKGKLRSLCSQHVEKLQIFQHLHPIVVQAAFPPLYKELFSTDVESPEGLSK
#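 Drosophila S2 cells stably expressing Gal4-DBD/mouse RORγ fusion under metallothionein promoter plus UAS-luciferase; compound 1 h, then 700 uM CuSO4 induction for 20 h at ambient temperature; inhibition read as reduced luminescence.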
# TDP1 block: TDP1 (human) enzyme inhibition. recombinant TDP1, AlphaScreen DNA substrate cleavage. Q9NUW8. 0.28% of 350,000 active. Potency, µM (titrated, usually from 130 µM), usual class: inhibitors; also: nearly all actives have a fitted effect of over 40% in size
#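 Here, a 5' biotin and 3' phosphotyrosine-FITC DNA oligonucleotide reports Tdp1 activity: intact substrate bridges AlphaScreen beads, while cleavage leaves a 3' phosphate and drops signal. All incubations at room temperature.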
# DT40 TDP1 no CPT: qHTS for Inhibitors of human tyrosyl-DNA phosphodiesterase 1 (TDP1): qHTS in cells in absence of CPT; DT40 Tdp1-/- hTDP1 cells, no CPT, ATP luminescence, 48 h; Potency, µM (doses to about 46.2 µM), hits mostly inhibitors; 15% of 420,000 active; also: nearly all actives have a fitted effect of over 55% in size
#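 Growth of hTDP1-complemented DT40 Tdp1-knockout cells is measured by ATP luminescence after at least 48 hr compound exposure at 37 °C, with DMSO substituting for the 20 nM CPT used in the parallel screen.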
# DT40 TDP1 CPT: DT40-hTDP1 cell growth loss with CPT | Potency, µM (top dose mostly 46.2 µM), actives largely listed as inhibitors | chicken DT40 Tdp1-/-;hTDP1 cells + 20 nM CPT, ATP luminescence, 48 h | 12% of 420,000 active; also: nearly all actives have a fitted effect of over 55% in size
#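 Chicken DT40 Tdp1-/- cells complemented with human TDP1, 400 cells/well, exposed to compounds plus 20 nM camptothecin for at least 48 h at 37 C; viability read as ATP content by CellTiter-Glo luminescence.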
# A number is an active result; – = inactive; ? = inconclusive; · = no result shown; [ ] = dose if it differs, or a comment. Rows were chosen to be rich in hits. Some 19% of all compounds tested hit in one or more screens of this group. Calls follow the shape of the dose curve; as a rule, active = well fitted curve in the direction sought with a large enough effect; inconclusive = small, poorly fitted or top-dose-only effect, or another doubt; inactive = no such curve, though single readings can be large; an effect the other way counts as inactive or inconclusive.
SMILES,VP16 counter,RORg inh,TDP1 block,DT40 TDP1 no CPT,DT40 TDP1 CPT
O=C(OCC(=O)N1CCN(c2ccccc2)CC1)c1ccc2ncsc2c1,–,–,·,–,–
O=C(Nc1ncnc2sc3c(c12)CCCC3)c1ccncc1,11µM,?,–,–,–
CCN(C(=O)/C=C/c1cc(OC)c(OC)c(OC)c1)C1CCCCC1,–,–,·,?,?
COc1ccccc1CCN1C(=S)NC(C)(C)CC1(C)O (stereo not given),5.6µM,2.8µM,–,?,?
CC(=O)Nc1ccc(CN2CCN(c3cccc(C(F)(F)F)c3)CC2)cc1,–,–,·,–,?
Cc1ccc(S(=O)(=O)CCC(=O)N2CCN(c3ccc(Cl)cc3)CC2)cc1,–,–,–,21µM,13µM
CCOC(=O)Cc1csc(SC(C)C(=O)NCC(=O)Nc2ccc(F)c(F)c2F)n1 (stereo not given),–,–,–,?,–
COc1cc(C(=O)NCC(c2cccs2)N2CCc3ccccc32)cc(OC)c1OC (stereo not given),·,·,–,20.6µM,?
Cc1cc([N+](=O)[O-])nn1CC(=O)N/N=C/c1ccccc1Br,–,–,–,–,–
Cc1ccc(C)c(S(=O)(=O)N(C)C2CCS(=O)(=O)C2)c1 (stereo not given),·,·,–,–,–
Cc1noc(/C=C/c2ccccc2F)c1S(=O)(=O)N1CCC(C(=O)N2CCN(C)CC2)CC1,–,–,–,?,?
CC(C)N(Cc1ccccc1)C(=O)CCc1ccccc1,–,–,–,?,14.6µM
Cc1ccc(Cn2c(C3CCCN3c3nc(C)cs3)nc3cc(C(=O)NCCCO)ccc32)cc1 (stereo not given),·,·,·,–,–
CCNC(=O)C1(C)CCCN1C(=O)c1c(F)cccc1F (stereo not given),·,·,·,–,–
CCN1C(=O)S/C(=C/c2ccc(Oc3ccc([N+](=O)[O-])cn3)c(OC)c2)C1=O,–,–,–,13µM,?
Cc1sc2ncnc(N3CCC(C(=O)N(C)CC(=O)Nc4cccc(F)c4)CC3)c2c1C,·,·,·,13µM,9.2µM
CCN(CC(=O)Nc1cc(C)nn1-c1nc(C)cc(C)n1)Cc1ccccc1,6.3µM,1.4µM,–,?,?
CCC1CN(C(=O)N2CCC(C(=O)NCc3ccco3)CC2)c2ccccc2O1 (stereo not given),–,–,–,?,?
COc1cccc(C2CC(c3ccc(Br)cc3)=NN2C(=O)c2ccncc2)c1OC (stereo not given),–,–,–,?,?
CCC1=C2CC[C@H]3C(=O)NC(=O)[C@H]3[C@H]2[C@@]2(C)C(=O)N(CC3CC3)C(=O)N2C1=O,–,–,–,·,·
CN(C)c1cc2c(cc1NS(=O)(=O)c1ccccc1)n(C)c(=O)n2C,–,–,–[0.0935 µM],?,?
O=C1NC(=O)C(c2ccc(F)cc2)N1 (stereo not given),–,–,–,–,–
CCN1CCN(c2ccc(NC(=O)COc3ccc([N+](=O)[O-])cc3)cc2)CC1,–,?,–,?,?
Cc1ccnc(NC(=O)c2cccc(NC(=O)Cc3ccccc3)c2)c1,–,–,–,–,–
CCOC(=O)C1(Cc2ccccc2)CCN(Cc2cccn2-c2cccnc2)CC1,–,–,–,?,?
SMILES,VP16 counter,RORg inh,TDP1 block,DT40 TDP1 no CPT,DT40 TDP1 CPT
COc1ccc(NC(=O)C(=O)c2cn(CC(=O)N3CCCC3)c3ccccc23)cc1OC,–,–,–,13µM,16.4µM
COc1ccc(-c2nnc(NC(=O)Cc3ccccc3)o2)cc1,2.82µM,1.58µM,–,?,?
Cc1nc(CNS(=O)(=O)c2cc(C)c(C)cc2C)cs1,–,–,–,?,–
COC(=O)C1=CN(c2ccc(F)cc2)C(N)=C(C#N)C1c1ccccc1 (stereo not given),·,·,·,21µM,?
Cc1cc(C)c2c(CN3CCOCC3)cc(=O)oc2c1,–,–,–,–,–
Nc1ncnc(Sc2ccc(Cl)cc2)c1[N+](=O)[O-],–,–,–,5.8µM,4.6µM
CCc1ccc(NS(=O)(=O)c2ccc(C(=O)N(C)C)s2)cc1,·,·,–,15µM,18µM
Cc1cccc(NC2=C(Cl)C(=O)OC2OC(=O)c2ccco2)c1 (stereo not given),?,11µM,–,21µM,21µM
COc1cccc(NC(=O)C(Cc2ccccc2)NS(=O)(=O)c2ccc3c(c2)oc(=O)n3C)c1 (stereo not given),·,·,–,–,–
CC(=O)Nc1ccc(Nc2nc(-c3ccccc3)nc3ccccc23)cc1,13µM,–,–,23µM,18µM
Fc1ccccc1NC(=S)NCCc1ccccc1,?,6.3µM,–,9.2µM,7.3µM
O=C1C2CCCCN2C(=O)N1CCCN1CCN(c2cccc(C(F)(F)F)c2)CC1 (stereo not given),·,·,·,–,–
Cc1ccc2occ(CC(=O)N(Cc3ccccc3Cl)C3CCS(=O)(=O)C3)c2c1 (stereo not given),·,·,–,23µM,?
Cc1ccc(NC(=O)Cn2nc(C)c3ccccc3c2=O)cc1F,–,–,–,–,–
CC(=O)Nc1ccc(C2=NNC(=Nc3cccc(S(=O)(=O)N(C)C)c3)SC2)cc1,?,–,–,5.8µM,6.5µM
CCCC(=O)Nc1nc2c(s1)COc1ccccc1-2,–,–,·,?,?
Cc1ccc(S(=O)(=O)N2CCOCC2)cc1C(=O)Nc1ccc2c(c1)CCC2,–,–,–,?,–
CCOC(=O)c1c(C)[nH]c(C)c1C(=O)COC(=O)c1ccc(OC)cc1,–,–,–,–,–
O=C(NCC1CCCCC1)c1cccc(S(=O)(=O)N2CCCC2)c1,·,·,–,?,–
CC(=O)c1ccc(N2CCN(C(=O)c3cc4ccc5cccnc5c4[nH]3)CC2)cc1,·,·,–,18µM,15µM
Cc1cccc(N2C(=O)CSC23C(=O)N(CC(=O)NCCc2ccccc2)c2ccccc23)c1 (stereo not given),·,·,–,?,?
Cc1csc2nc(-c3cccc(NC(=O)c4ccc(S(N)(=O)=O)cc4)c3)cn12,·,·,–,16µM,?
COc1ccc(-c2noc(CN(C(=O)c3ccccc3Cl)C(C)C)n2)cc1,·,·,–,18µM,26µM
CCOc1cc(Cl)c(S(=O)(=O)NCCCn2ccnc2)cc1Cl,·,·,–,16.4µM,20.6µM
COc1cc(Cl)cc(/C=N\NC(=O)c2ccc3c(c2)OCO3)c1O,·,·,·,–,?
SMILES,VP16 counter,RORg inh,TDP1 block,DT40 TDP1 no CPT,DT40 TDP1 CPT
CO[C@@H]1COC(=O)[C@H](C)NC(=O)[C@@H](C)COC(=O)CCC[C@H]1C,–[10 µM],–[10 µM],–[21 µM],·,·
COc1ccc(C2NS(=O)(=O)OCC2C)cc1 (stereo not given),–,–,·,–,–
CCCC(=O)OCCNc1cc(Sc2nc3ccccc3[nH]2)c2nonc2c1[N+](=O)[O-],3.2µM,2.8µM,–,3.3µM,2.3µM
COc1cccc(C(=O)N2CCC(C(=O)NCc3ccc(C)cc3)CC2)c1,–,–,·,?,–
O=C1CCSC2(C(=O)N(Cc3ccc(F)cc3)c3ccccc32)N1c1cccc(F)c1 (stereo not given),·,·,–,3.66µM,5.17µM
CCOC(=O)c1nc(Nc2ccc(Cl)cc2)c2c(C)noc2n1,·,·,–,–,–
Cc1ccnc(NC2CCCCC2)c1,–,–,–,–,–
Cc1ccc(NC(=O)CSCC#N)cc1Cl,–,–,–,?,–
COc1ccc(-c2nn(-c3ccccc3)cc2C(=O)N(C)CC(=O)Nc2ccccc2Br)cc1,·,·,·,?,23µM
CCCn1c(NC(=O)c2ccc(F)cc2)nc2ccccc21,2.5µM,0.32µM,–,?,–
